HP1b chromo inh = inhibitors of HP1-beta chromodomain binding to methylated histone tails | Potency, µM (series often up to 114 µM), for the others: at the top dose activity change, negative = inhibition, hits mostly inhibitors | AlphaScreen HP1-beta / biotin-H3K9me3 peptide binding | P83916 | hit rate 0.56% among 390,000; further: potency means the concentration at half of the fitted maximal effect; nearly all actives have a fitted effect of over 70% in size
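AlphaScreen: HP1-beta (50 nM) preformed 30 min with biotin-H3(1-18)K9me3 peptide (50 nM) in PBS pH 7.4, 0.01% Tween-20. Compound added for 30 min at RT, then streptavidin donor/nickel chelate acceptor beads (10 ug/mL) for 30 min.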
CtBP-E1A inh = inhibitors of CtBP/E1A interaction; AlphaScreen GST-E1A/His-CtBP binding, 1536-well; stronger effect = lower value; activity change, % (no concentration beside the values); hit rate 0.49% among 340,000; in the data active means activity change below about -65%; inconclusive means mostly about -30% to -63%; further: on the % scale 0 is the no-effect control and ±100 the full control effect
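Protein mix (5X: 125 nM each GST-E1A, His-CtBP) was incubated with pinned compound 2 h at 37 deg C in dark, in 50 mM Tris pH 8.0 buffer with 300 mM NaCl. Glutathione donor and nickel acceptor beads followed; AlphaScreen signal read after 1 h.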
G9a inh = G9a (human) methyltransferase inhibition; G9a H3K9 monomethylation, AlphaScreen, 2 h; Potency, µM (doses to about 102 µM), without a hit: top-dose activity, negative = inhibition, hits mostly inhibitors; hit rate 8.8% among 350,000; AID 504332; further: potency means the concentration at half of the fitted maximal effect; on the % scale 0 is the no-effect control and ±100 the full control effect; nearly all actives have a fitted effect of over 75% in size
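Chemiluminescent proximity detection of H3K9 monomethylation, read after 10 min bead incubation in the dark. Reaction: 20 nM G9a, 500 nM biotin-H3K9 peptide, 20 uM SAM cofactor, 2 h, room temperature, following 15 min enzyme-compound preincubation.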
Six1-Eya2 blk = blocks human Six1 binding to Eya2; Q15475+O00167; AlphaScreen GST-Six1/His-Eya2 binding, biochemical; stronger effect = lower value; activity change, % (test concentration not listed); hit rate 0.56% among 360,000; in the data active means activity change below about -65%; inconclusive means mostly about -30% to -63%; further: on the % scale 0 is the no-effect control and ±100 the full control effect
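AlphaScreen with GST-Six1 and His-Eya2 (5X mix: 250 nM and 500 nM), glutathione donor and nickel acceptor beads; buffer 50 mM Tris pH 8.0, 300 mM NaCl, 1 mM TCEP; 1 h at 37 C in the dark.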
BAZ2B inh = blocks human BAZ2B. AlphaScreen BAZ2B-H3K14Ac peptide displacement. Potency, µM (series often up to 114 µM), inactives show at the top dose activity change, negative = inhibition, actives largely listed as inhibitors. hit rate 4.4% among 360,000; further: potency means the concentration at half of the fitted maximal effect; on the % scale 0 is the no-effect control and ±100 the full control effect; nearly all actives have a fitted effect of over 60% in size
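AlphaScreen displacement: compounds (up to 110uM) incubated 30 min at room temperature with a preformed 50 nM BAZ2B/50 nM biotinylated H3K14Ac peptide complex in PBS pH 7.4 with Tween-20. Donor and acceptor beads at 10 ug/mL final added, 20 min light-protected before reading.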
JMJD2A Tudor = blocks the human JMJD2A Tudor domain; hit rate 4.4% among 390,000; Potency, µM (series often up to 114 µM), without a hit: top-dose activity change, negative = inhibition, usual class: inhibitors; O75164; AlphaScreen JMJD2A-Tudor / H3K4me3 peptide binding; further: potency means the concentration at half of the fitted maximal effect; on the % scale 0 is the no-effect control and ±100 the full control effect; nearly all actives have a fitted effect of over 50% in size
Target sequence (O75164 whole entry, looked up, the tested form may be a part): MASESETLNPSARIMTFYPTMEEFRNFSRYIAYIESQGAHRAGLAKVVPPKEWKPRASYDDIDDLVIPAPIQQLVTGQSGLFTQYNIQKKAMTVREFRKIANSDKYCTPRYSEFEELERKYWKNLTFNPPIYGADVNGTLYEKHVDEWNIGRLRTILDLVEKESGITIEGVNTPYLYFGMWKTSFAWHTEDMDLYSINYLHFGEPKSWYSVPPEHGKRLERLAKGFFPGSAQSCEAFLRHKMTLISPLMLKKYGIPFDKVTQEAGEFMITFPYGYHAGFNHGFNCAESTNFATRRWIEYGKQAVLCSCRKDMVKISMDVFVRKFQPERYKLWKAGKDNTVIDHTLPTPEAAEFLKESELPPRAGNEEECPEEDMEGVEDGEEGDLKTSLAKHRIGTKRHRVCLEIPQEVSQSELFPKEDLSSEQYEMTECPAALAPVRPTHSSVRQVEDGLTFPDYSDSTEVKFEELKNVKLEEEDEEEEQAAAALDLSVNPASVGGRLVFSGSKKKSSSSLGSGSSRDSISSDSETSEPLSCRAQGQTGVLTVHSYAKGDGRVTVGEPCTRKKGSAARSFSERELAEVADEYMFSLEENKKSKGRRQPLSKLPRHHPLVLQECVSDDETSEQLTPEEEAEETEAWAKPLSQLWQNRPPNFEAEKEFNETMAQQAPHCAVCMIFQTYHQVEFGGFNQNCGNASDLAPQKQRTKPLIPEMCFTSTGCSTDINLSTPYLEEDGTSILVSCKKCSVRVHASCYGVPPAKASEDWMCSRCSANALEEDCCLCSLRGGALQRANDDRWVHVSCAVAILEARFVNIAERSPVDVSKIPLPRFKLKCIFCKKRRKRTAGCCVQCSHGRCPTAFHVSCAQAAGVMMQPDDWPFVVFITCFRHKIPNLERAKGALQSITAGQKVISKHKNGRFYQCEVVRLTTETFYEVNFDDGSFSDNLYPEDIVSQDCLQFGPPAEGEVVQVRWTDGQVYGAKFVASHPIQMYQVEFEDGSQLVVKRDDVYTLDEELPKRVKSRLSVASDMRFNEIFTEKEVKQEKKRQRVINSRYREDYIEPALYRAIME
* = called active by the depositor; u = inconclusive; x = no result shown; ! = not confirmed by another sample; [ ] = remark or other dose. This is a sample that favours compounds with a hit; in the whole collection about 10% have one here. Unless noted, the call rests on the fitted dose curve; in most records, active means well fitted inhibition curve with a large enough effect; inconclusive means small, poorly fitted or top-dose-only effect; inactive means no such curve, though single readings can be large or run the other way.

SMILES | HP1b chromo inh | CtBP-E1A inh | G9a inh | Six1-Eya2 blk | BAZ2B inh | JMJD2A Tudor
COc1ccc(NC(=O)Nc2ccc(Cc3ccncc3)cc2)c(OC)c1 | u | 5.3 | u | -18.1 | 50.1µM* | u
O=C(N/N=C/c1cccnc1)c1ccccc1Cl | 19.6% | x | -1.7% | 2.8 | 1.0% | -11.7%
N#CC1=C(N)C(C#N)(C#N)C(c2cccnc2)C2CCCC=C12 (centres undefined) | x | x | 44.7µM* | x | -22.5% | x
CCc1cc(CNC(=O)CC2C(=O)NCCN2Cc2ccc(-c3ccccc3)cc2)on1 (centres undefined) | 19.5% | -9.2 | 50.1µM* | -8.0 | -25.4% | -22.2%
O=[N+]([O-])c1cc(-c2n(-c3ccccn3)c3ccccc3[n+]2-c2ccccn2)ccc1Cl | -6.6% | 1.5 | 50.1µM* | -6.2 | 44.7µM* | -33.6%
CCC(=O)Nc1nnc(S(=O)(=O)N2CCCCCC2)s1 | u | -24.1 | 10µM*! | 9.2 | 7.08µM*! | 11.2µM*!
C/C(=N\NC(=O)c1cccc(N/N=C(\C)c2ccccc2)c1)c1ccccc1 | -6.5% | -7.6 | 2.82µM* | -22.9 | -24.4% | -28.0%
COc1ccc(Cl)cc1NC(=O)c1oc2ccc(S(=O)(=O)N3CCCCC3)cc2c1C | 23.9% | x | 4.7%[59 µM] | x | -0.2% | -13.1%
O=[N+]([O-])c1cc(Cl)cc(/C=N/NC(=S)Nc2ccc(S(=O)(=O)N3CCOCC3)cc2)c1O | 22.4µM* | -98.1* | 15.8µM* | -90.6* | 2.82µM* | -35.3%[11.4 µM]
Cc1ccc(S(=O)(=O)Nn2c(C)nnc2-n2nc(C)cc2C)cc1 | 5.2% | 1.2 | -41.7%[59 µM] | -24.6 | 70.8µM* | 50.1µM*
Cc1ccc2c(c1)c1c(n2CC(O)CN2CCCCC2C)CCCC1 (centres undefined) | -21.2% | u | 44.7µM* | u | u | -9.6%[11.4 µM]
O=C(Nc1cccc(NC(=O)c2ccco2)c1)c1cccc(Br)c1 | 7.8% | 13.1 | -1.7% | -0.6 | -13.9% | -23.9%
COc1ccc(S(=O)(=O)N[C@@H](C)C(=O)OCC(=O)Nc2cc3oc4ccccc4c3cc2OC)cc1 | 19.1% | -4.2 | -24.0% | -9.0 | -3.1% | -12.1%
CN(CC(=O)Nc1ccc(F)c(F)c1F)C(=O)CCN1C(=O)C2CCCCC2C1=O (centres undefined) | 40.2% | 1.5 | 13.5%[59 µM] | 3.7 | 0.5% | -2.1%
Cc1ccc2nc(N(CCCN(C)C)C(=O)c3ccc(S(=O)(=O)N(C)C)cc3)sc2c1 | 17.6% | 0.5 | u | 0.7 | -11.2% | -3.5%
CC(=O)Nc1ccc(-c2csc(N/N=C(/C)c3ccccc3)n2)cc1 | -16.6% | -5.7 | 17.8µM* | -10.5 | u | u
CC(=O)N1CCN(Cc2cc(=O)oc3ccc4ccccc4c23)CC1 | x | 0.5 | x | -6.7 | x | x
O=C(Nc1ccc2c3c(cccc13)CC2)c1ccccc1 | x | 4.5 | x | -2.8 | x | x
CC(=O)c1c(C)[nH]c(C(=O)OCC(=O)c2ccc3c(c2)NC(=O)CO3)c1C | 34.7% | x | x | -5.8 | x | -20.6%
CCOc1ccc(NC(=S)N(CCc2c(C)[nH]c3ccc(C)cc23)Cc2ccncc2)cc1 | -19.9% | u | 39.8µM* | -14.2 | 35.5µM* | 25.1µM*
CCCC(=O)Nc1ccc2nn(-c3ccc(CC)cc3)nc2c1 | 5.9% | x | u | x | 1.8% | -3.5%
CC(C)c1ccc(C(C(=O)NC2CCCCC2)N(C(=O)c2csnn2)C2CC2)cc1 (centres undefined) | 4.7% | -2.5 | 8.4% | 2.3 | u | -18.6%
COc1ccc(NC(=S)N(CCc2c(C)[nH]c3ccc(C)cc23)Cc2cccnc2)cc1 | -21.8% | -26.3 | 50.1µM* | -14.8 | 35.5µM* | 50.1µM*
Cc1n[nH]c(C)c1S(=O)(=O)N1CCc2ccccc2C1 | 18.3% | 3.2 | 17.0%[0.0925 µM] | 0.1 | 0.2% | -10.1%
COCCNS(=O)(=O)c1cc2[nH]c3c(c2cc1C)C(=O)CC(C)(C)C3 | -20.1% | 0.6 | u | 8.9 | 6.5% | -23.1%
SMILES | HP1b chromo inh | CtBP-E1A inh | G9a inh | Six1-Eya2 blk | BAZ2B inh | JMJD2A Tudor
O=C(Nc1ccccc1C(F)(F)F)c1ccsc1 | 36.0% | 13.8 | 47.1% | 3.5 | 2.4% | 19.9%
Nc1ccccc1N=c1ssnc1Cl | -13.2% | -16.8 | 1.26µM* | -11.6 | 50.1µM* | u
CC(=O)c1cc(-c2ccc(F)cc2)n(CC(=O)NC2CCC(C)CC2)c1C (centres undefined) | 9.6% | x | -3.6%[59 µM] | x | -14.0% | -19.6%
CC1CCCN(C(=O)COC(=O)CNS(=O)(=O)c2ccc3ccccc3c2)C1 (centres undefined) | 5.9% | -0.7 | 7.08µM* | 3.6 | -13.0% | -13.1%
COc1ccc(CNc2ncc(-c3ccccc3)n2C)c(OC)c1OC | u | x | 7.08µM* | -0.5 | 50.1µM* | 20µM*
Cc1ccc2c(c1)c(C)c(C)n2CC(O)CN1CCCCC1C (centres undefined) | -20.5% | -26.4 | u | -22.5 | -37.4% | u
O=C(Cn1c(-c2cccs2)cc2cc(F)ccc21)NCCc1ccc(Cl)cc1 | 26.4% | x | -6.2%[59 µM] | x | -10.6% | -6.6%
CCN1C(=O)/C(=C\N(C)C)NC1=S | 35.6% | 3.4 | -4.7%[59 µM] | -0.4 | -5.8% | -19.6%
CCOc1ccccc1N(CC(=O)NC1CCCCC1)S(=O)(=O)c1ccc(C)cc1 | 19.0% | 6.8 | -26.0% | 0.4 | 18.2% | -18.6%
CC(=O)c1c(COC(=O)c2ccco2)nc2ccccc2[n+]1[O-] | 6.2% | 2.1 | -34.0%[12.7 µM] | -11.9 | 50.1µM* | -12.5%
CC(C)c1ccc(N2C(=O)/C(=C/N(C)C)SC2=S)cc1 | u | x | 50.1µM* | u | 44.7µM* | 44.7µM*
CNC(=O)C1CCC(Cn2c(=O)c3sccc3n(Cc3ccc(F)cc3)c2=O)CC1 (centres undefined) | 20.5% | x | 18.5%[59 µM] | x | 1.4% | -8.3%
COCCNC(=O)c1ccc(-c2nc(CN3CCc4ccccc43)c(C)o2)cc1 | 10.5%[57 µM] | x | -24.4%[59 µM] | x | -21.8% | -20.4%
COc1ccccc1CC(=O)N1CCN(c2ccccc2F)CC1 | 23.6% | x | 17.0% | -2.5 | 5.4% | -8.6%
COc1ccc(NC(=O)c2ccccc2NC(=O)C2CCCCC2C(=O)O)cc1 (centres undefined) | 29.6% | -8.0 | x | 7.7 | x | -5.7%
CCOc1ccc(CC(=O)NNC(=S)NC2CCCCC2)cc1OCC | 53.0% | -4.7 | 14.2%[59 µM] | 3.5 | 2.6% | 0.7%
Cc1cccc(N2CCN(C(c3ccc(F)cc3)c3nnc(-c4ccccc4)o3)CC2)c1C (centres undefined) | 4.5% | x | u | x | 50.1µM* | u
CCOC(=O)C(Cc1ccccc1)C(=O)Nc1ccc(N(CC)CC)cc1 (centres undefined) | u | -28.6 | 3.55µM* | u | u | 50.1µM*
Cc1cccc(OCC(=O)Nc2ccc(N3CCCC3)cc2)c1C | -23.5% | 5.3 | 28.2µM* | -16.7 | x | u
Cn1c(CSCc2ccc(F)cc2)n[nH]c1=S | 11.2% | x | x | 0.2 | -8.9% | 28.2µM*
CCOc1ccc(-c2nnc3ccc(SCc4ccc(C(=O)OC)o4)nn23)cc1 | 12.4% | -8.4 | 11.2µM* | -4.6 | 3.1% | -35.8%
CCCCCC(=O)Nc1ccc(-c2csc(C)n2)cc1 | 15.9% | -1.3 | 7.3%[59 µM] | 3.1 | 26.8% | -14.5%
COc1ccc(CCC(=O)NNC(=O)Nc2cccc(Cl)c2)cc1 | 53.5% | 4.1 | 7.7% | -0.1 | -17.2% | -8.3%

High-throughput results as filed in PubChem.
